Hit rate of the full screen: of about 5,500 compounds, about 2,000 (36%) were called active. Roughly 18% stayed inconclusive and do not appear here. Rule as the data show it: active = normalized growth mostly below about 0.91 (no sharp cut-off); inconclusive = no clear call, values can overlap the other calls; inactive = mostly above about 0.92. Some of the results follow.
Experiment: chemical genetic growth profiling, strain panel (AID 1159580);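 also: tested at 20 µM; growth read once vehicle control cultures reached saturation at 30 °C; 1 = growth at the plate median or of vehicle wells; lower values mean less growth of the strain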
Conditions: growth OD
[1] = S. cerevisiae deletion strains, locus YHR030C, strain SLT2, active compounds read low

Measured: normalized growth

COc1cc(OC)c(C(=O)CCCN2CCCC2)c(OC)c1
inactive: [1] 1.07 | S. cerevisiae deletion strains, locus YHR079C, strain IRE1, active compounds read low 1.04 | S. cerevisiae deletion strains, locus YJL095W, strain BCK1, active compounds read low 1.03 | S. cerevisiae deletion strains, locus YJR066W, strain TOR1, active compounds read low 0.973 | S. cerevisiae deletion strains, locus YLR113W, strain HOG1, active compounds read low 1.01 | S. cerevisiae deletion strains, locus YNL183C, strain NPR1, active compounds read low 0.973 | S. cerevisiae deletion strains, locus YOR231W, strain MKK1, active compounds read low 1.03 | S. cerevisiae deletion strains, locus YPL256C, strain CLN2, active compounds read low 1.05

CCCCOc1cc(C(=O)O)ccc1OC
inactive: S. cerevisiae deletion strains, locus YAL013W, strain DEP1, active compounds read low 0.97 | S. cerevisiae deletion strains, locus YBR229C, strain ROT2, active compounds read low 0.984 | S. cerevisiae deletion strains, locus YDL101C, strain DUN1, active compounds read low 0.987 | S. cerevisiae deletion strains, locus YDR150W, strain NUM1, active compounds read low 0.988 | S. cerevisiae deletion strains, locus YEL061C, strain CIN8, active compounds read low 1.01 | S. cerevisiae deletion strains, locus YGR078C, strain PAC10, active compounds read low 0.971 | S. cerevisiae deletion strains, locus YGR229C, strain SMI1, active compounds read low 1 | [1] 0.999 | S. cerevisiae deletion strains, locus YHR087W, strain rtc3, active compounds read low 0.977 | S. cerevisiae deletion strains, locus YJR043C, strain POL32, active compounds read low 0.985 | S. cerevisiae deletion strains, locus YJR075W, strain HOC1, active compounds read low 0.962 | S. cerevisiae deletion strains, locus YLR039C, strain RIC1, active compounds read low 1.02 | S. cerevisiae deletion strains, locus YLR058C, strain SHM2 (second series), active compounds read low 0.979 | S. cerevisiae deletion strains, locus YLR085C, strain ARP6, active compounds read low 1.01 | S. cerevisiae deletion strains, locus YLR262C, strain YPT6, active compounds read low 1.04 | S. cerevisiae deletion strains, locus YML094W, strain GIM5, active compounds read low 1 | S. cerevisiae deletion strains, locus YMR219W, strain ESC1, active compounds read low 0.975 | S. cerevisiae deletion strains, locus YMR263W, strain SAP30, active compounds read low 0.977 | S. cerevisiae deletion strains, locus YMR307W, strain GAS1, active compounds read low 0.956 | S. cerevisiae deletion strains, locus YNL128W, strain TEP1, active compounds read low 1.02 | S. cerevisiae deletion strains, locus YNL153C, strain GIM3, active compounds read low 0.979 | S. cerevisiae deletion strains, locus YNL298W, strain CLA4 (second series), active compounds read low 1.03 | S. cerevisiae deletion strains, locus YNL322C, strain KRE1, active compounds read low 0.976 | S. cerevisiae deletion strains, locus YNR030W, strain Alg12, active compounds read low 0.999 | S. cerevisiae deletion strains, locus YPL055C, strain LGE1, active compounds read low 0.941 | S. cerevisiae deletion strains, locus YPL241C, strain CIN2, active compounds read low 1.01 | S. cerevisiae deletion strains, locus YPR135W, strain CTF4, active compounds read low 1.04 | S. cerevisiae strains, strain wild type, active compounds read low 1.02
